Source: the supplement of paper PMC8975748
Counter-ions that a name gives are not always drawn.

test system: Saccharomyces cerevisiae BY4741 SeMeCo community; experiment: z-score of subpopulation abundance vs DMSO median, subpopulation auxotrophic for LU; higher = larger share of this subpopulation than in DMSO controls; settings: 10 µM; 24 h; SM minimal medium; subpopulation (auxotrophy): LU
Procedure: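 Fluorescent four-plasmid SeMeCo (self-establishing metabolically cooperating S. cerevisiae BY4741 community; plasmids pH-mRuby2, pL-mWasabi, pU-eCFP, pM-TagRFP657) was grown 24 h in minimal SM medium with each Selleck FDA-approved drug at 10 µM in 384-well plates. Cells were fixed and imaged by high-content confocal microscopy. For each auxotrophic subpopulation (and the prototroph), a z-score gives the deviation from the DMSO vehicle-control population median.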

Row | SMILES | z-score of subpopulation abundance
1 | CC(c1cc2ccccc2s1)N(O)C(N)=O (stereo not given) [Zileuton] | 0.65
2 | CCOc1cc(N)c(Cl)cc1C(=O)NCC1CN(Cc2ccc(F)cc2)CCO1 (stereo not given) [Mosapride Citrate] | 0.9
3 | CC[C@H](Nc1ncnc2[nH]cnc12)c1nc2cccc(F)c2c(=O)n1-c1ccccc1 [Idelalisib (CAL-101, GS-1101)] | 0.5
4 | O=C(c1ccccc1)c1ccc2n1CCC2C(=O)O (stereo not given) [Ketorolac tromethamine salt] | -0.75
5 | O=C1CN(/N=C/c2ccc(-c3ccc([N+](=O)[O-])cc3)o2)C(=O)N1 [Dantrolene sodium] | -2.49
6 | NC(=O)N1c2ccccc2CC(=O)c2ccccc21 [Oxcarbazepine] | -0.37
7 | C=C1c2cccc(O)c2C(O)=C2C(=O)[C@]3(O)C(O)=C(C(N)=O)C(=O)[C@@H](N(C)C)[C@@H]3[C@@H](O)[C@H]12 [Methacycline HCl] | -0.95
8 | CO/N=C(\C(=O)N[C@@H]1C(=O)N2C(C(=O)O)=C(CSc3nnnn3C)CS[C@H]12)c1csc(N)n1 [Cefmenoxime hydrochloride] | 0.37
9 | Cc1noc(NS(=O)(=O)c2ccc(N)cc2)c1C [Sulfisoxazole] | 1.45
10 | CCC(C)(Oc1ccc(C2(c3ccc(OC(C)(CC)C(=O)O)cc3)CCCCC2)cc1)C(=O)O (stereo not given) [Clinofibrate] | -0.18
11 | CCCOc1ccc2c(c1)CC[C@@H]1[C@@H]2CC[C@]2(C)[C@@H](OC)CC[C@@H]12 [Promestriene] | 0.62
12 | C[C@]12CC[C@@H]3c4ccc(OS(=O)(=O)O)cc4CC[C@H]3[C@@H]1CCC2=O [Estropipate] | -0.6
13 | CC(C)c1nc(N(C)S(C)(=O)=O)nc(-c2ccc(F)cc2)c1/C=C/[C@@H](O)C[C@@H](O)CC(=O)O [Rosuvastatin Calcium] | 1.26
14 | CO[C@@]1(NC(=O)Cc2cccs2)C(=O)N2C(C(=O)O)=C(COC(N)=O)CS[C@@H]21 [Cefoxitin sodium] | -0.8
15 | NCCNc1ccc(NCCN)c2c1C(=O)c1ccncc1C2=O [Pixantrone Maleate] | 2.14
16 | CN(Cc1cnc2nc(N)nc(N)c2n1)c1ccc(C(=O)N[C@@H](CCC(=O)O)C(=O)O)cc1 [Methotrexate disodium] | -3.33
17 | Cc1c(Nc2ncccc2C(=O)O)cccc1C(F)(F)F [Flunixin Meglumin] | -0.33
18 | N=C(N)NC(=O)c1nc(Cl)c(N)nc1N [Amiloride HCl dihydrate] | -3.52
19 | Nc1nc2c(ncn2COCCO)c(=O)[nH]1 [Aciclovir] | 0.29
20 | NC(=O)c1ncn([C@@H]2O[C@H](CO)[C@@H](O)[C@H]2O)n1 [Ribavirin] | 0.48

Row | SMILES | z-score of subpopulation abundance
21 | COCCOC(=O)C1=C(C)NC(C)=C(C(=O)OC/C=C/c2ccccc2)C1c1cccc([N+](=O)[O-])c1 (stereo not given) [Cilnidipine] | 0.17
22 | O=C1CN(/N=C/c2ccc(-c3ccc([N+](=O)[O-])cc3)o2)C(=O)N1 [Dantrolene sodium hemiheptahydrate] | -1.88
23 | O=c1n(CCCN2CCN(c3cccc(Cl)c3)CC2)nc2ccccn12 [Trazodone HCl] | -0.97
24 | O=C(NCCO[N+](=O)[O-])c1cccnc1 [Nicorandil] | 0.21
25 | CN1CCCN=C1/C=C/c1cccc(O)c1 [Oxantel Pamoate] | -0.45
26 | CC1(C)S[C@@H]2[C@H](NC(=O)[C@H](N)c3ccc(O)cc3)C(=O)N2[C@H]1C(=O)O [Amoxicillin trihydrate] | 0.61
27 | CCn1cc(C(=O)O)c(=O)c2cc(F)c(N3CCNC(C)C3)c(F)c21 (stereo not given) [Lomefloxacin HCl] | 0.53
28 | C#C[C@]1(O)CC[C@H]2[C@@H]3CCC4=CCCC[C@@H]4[C@H]3CC[C@@]21C [Lynestrenol] | -0.82
29 | Cc1nc(NC(=O)N2CCC[C@H]2C(N)=O)sc1-c1ccnc(C(C)(C)C(F)(F)F)c1 [Alpelisib (BYL719)] | 0.28
30 | CCOC(=O)C1=C(COCCN)NC(C)=C(C(=O)OC)[C@@H]1c1ccccc1Cl [Levamlodipine] | -6.47
31 | Cc1nc(=O)c2cc(CN(C)c3ccc(C(=O)N[C@@H](CCC(=O)O)C(=O)O)s3)ccc2[nH]1 [Raltitrexed] | -1.62
32 | CCc1cc(C(N)=S)ccn1 [Ethionamide] | 0.05
33 | CNCCCN1c2ccccc2CCc2ccccc21 [Desipramine Hydrochloride] | -0.28
34 | CN1CCN(CCCN2c3ccccc3Sc3ccc(C(F)(F)F)cc32)CC1 [Trifluoperazine 2HCl] | -0.4
35 | C[C@]12CCC3=C4CCC(=O)C=C4CC[C@H]3[C@@H]1CC[C@@]2(O)CC#N [Dienogest] | -0.52
36 | COC(=O)C1=C(C)NC(C)=C(C(=O)OC(C)C)C1c1cccc2nonc12 (stereo not given) [Isradipine] | 0.62
37 | O=C(O[C@H]1CN2CCC1CC2)N1CCc2ccccc2[C@@H]1c1ccccc1 [Solifenacin succinate] | 0.43
38 | CC1(C)S[C@@H]2[C@H](NC(=O)[C@H](N)c3ccccc3)C(=O)N2[C@H]1C(=O)O [Ampicillin sodium] | 0.12
39 | O=C(CCCN1CCN(c2ccccn2)CC1)c1ccc(F)cc1 [Azaperone] | 0.24
40 | CC1(C)S[C@@H]2[C@H](NC(=O)Cc3ccccc3)C(=O)N2[C@H]1C(=O)O [Penicillin G Sodium] | 0.16
